Measured values as given in PubChem BioAssay (Tox21).
A number with no mark means an inactive call. Active and inactive are the calls of the source. Calls follow the shape of the dose curve; as a rule, active = well fitted curve in the direction sought with a large enough effect in the repeat runs; inconclusive = weak or mixed curves; inactive = flat fitted curve, though single readings scatter. Starred links: 1 amine or outer side, 2 acyl side, 3 side chain; linkers in the order of their positions; H or OH if unused. Positions of bridges follow the written chain, without caps; N, C: chain ends. Non-standard residues stand in square brackets, D forms with d. Residues, ends and D or L forms follow the SMILES beside them. *: point of attachment. X5 = NC1=N[C@@H]([C@H](N[*:1])C(=O)[*:2])C[C@H](O)N1; ΔAla(Z-3-ureido) = NC(=O)N/C=C(\N)C(=O)O; β3hOrn = NCCC[C@H](N)CC(=O)*; Orn = NCCC[C@H](N)C(=O)O; Dap = NC[C@H](N)C(=O)O; Mpa = O=C(O)CCS

Experiment: qHTS assay to test for compound auto fluorescence at 590 nm (red) in HEK293 cell free culture (AID 720683)
Conditions: cell-free medium autofluorescence, Ex540/Em590 red; series mostly up to 46 µM; fluorescence, % of fluorescent control: at the top concentration
Procedure, shortened: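 Tox21 10K library compounds were pinned into cell-free DMEM with 10% FBS and fluorescence was read at excitation 540 nm. Activity is expressed as Rose Bengal sodium equivalency.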
% is scaled to controls: 0 for no effect and ±100 for the full control effect.

Row | Compound | fluorescence, % of fluorescent control
1 | COC(=O)[C@H]1[C@H]2C[C@@H]3c4[nH]c5cc(OC)ccc5c4CCN3C[C@H]2C[C@@H](OC(=O)/C=C/c2cc(OC)c(OC)c(OC)c2)[C@@H]1OC | -0.18% [at 18.6 µM]
2 | Cn1nnnc1SCC1=C(C(=O)O)N2C(=O)[C@@H](NC(=O)[C@H](OC=O)c3ccccc3)[C@H]2SC1 | -0.0521%
3 | CC(C)(C)CC(=O)OCC(=O)[C@@]12OC(C)(C)O[C@@H]1C[C@H]1[C@@H]3CCC4=CC(=O)C=C[C@]4(C)[C@@]3(F)[C@@H](O)C[C@@]12C | -0.712%
4 | COc1ccc2c(=O)c(C)c(-c3ccccc3)oc2c1CN(C)C | -0.216%
5 | CCOC(=O)COc1ccc2c(C)c(CCN(CC)CC)c(=O)oc2c1 | -0.38%
6 | O=C(O)[C@H](CC(=O)N1C[C@H]2CCCC[C@H]2C1)Cc1ccccc1 | 0.12%
7 | C=C1/C(=C\C=C2/CCC[C@]3(C)[C@@H]([C@H](C)OCCC(C)(C)O)CC[C@@H]23)C[C@@H](O)C[C@@H]1O | 0.213%
8 | N=C(N)c1ccc(OCCCOc2ccc(C(=N)N)cc2Br)c(Br)c1 | -0.469%

Experiment: qHTS assay to test for compound auto fluorescence at 590 nm (red) in HepG2 cell free culture (AID 720684)
Conditions: cell-free medium autofluorescence, red 540/590 nm; series mostly up to 46 µM; fluorescence, % of Rose Bengal: at the top concentration
Procedure, shortened: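 Readout: intrinsic compound fluorescence at 590 nm emission after 540 nm excitation, scaled to Rose Bengal sodium. Matrix was cell-free MEM with 10% FBS; DMSO vehicle wells served as control.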

Row | Compound | Potency | fluorescence, % of Rose Bengal
9 | COCC1=C(C(=O)OC(C)OC(=O)OC(C)C)N2C(=O)[C@@H](NC(=O)/C(=N\OC)c3csc(N)n3)[C@H]2SC1 (some centres not stated) | inactive | 
10 | CO[C@@H]1[C@@H](O[C@@H]2O[C@H](C)[C@@H](O[C@H]3C[C@@](C)(O)[C@@H](OC(=O)CC(C)C)[C@H](C)O3)[C@H](N(C)C)[C@H]2O)[C@@H](CC=O)C[C@@H](C)[C@@H](O)/C=C/C=C/C[C@@H](C)OC(=O)C[C@H]1O | inactive | 
11 | CC(=O)O[C@H]1C[C@@H]2CC[C@@H]3[C@H](CC[C@@]4(C)[C@H]3C[C@H](N3CC[N+](C)(C)CC3)[C@@H]4OC(C)=O)[C@@]2(C)C[C@@H]1N1CC[N+](C)(C)CC1 |  | 0.0135%
12 | NCCC[C@H](N)CC(=O)N[C@H]1CNC(=O)[C@H]([C@H]2C[C@H](O)NC(N)=N2)NC(=O)/C(=C/NC(N)=O)NC(=O)[C@H](CO)NC(=O)[C@H](CO)NC1=O (β3hOrn-[Dap]SS[ΔAla(Z-3-ureido)][X5]; lactam 1-C) |  | -0.0753%
13 | CCOc1ccc(C[C@H]2NC(=O)CCSSC[C@@H](C(=O)N3CCC[C@H]3C(=O)N[C@@H](CCCN)C(=O)NCC(N)=O)NC(=O)[C@H](CC(N)=O)NC(=O)[C@H]([C@@H](C)O)NC(=O)[C@H]([C@@H](C)CC)NC2=O)cc1 ([Mpa][dY](Et)ITNCP[Orn]G-NH2; disulfide 1-6) |  | 0.0161%
14 | O=P(O)(O)C(O)(Cc1cnc2ccccn12)P(=O)(O)O |  | -0.0663%
15 | OCC(O)COc1ccc(Cl)cc1 (configuration not stated) |  | -0.0017%
16 | CCCCCCCCCCCCCCCC(=O)OC[C@@H](NC(=O)C(Cl)Cl)[C@H](O)c1ccc([N+](=O)[O-])cc1 |  | -0.0836%
17 | NC(=O)Oc1ccc(Cc2ccccc2)cc1 |  | 0.0781%
18 | CCCC(CCC)C(N)=O |  | 0.165%
19 | CC1CC(OC(=O)C(O)c2ccccc2)CC(C)(C)C1 (configuration not stated) |  | -0.139%
20 | OC(CN1CCCCC1)c1cc(-c2ccccc2)on1 (configuration not stated) |  | -0.0016%
21 | CCC(c1ccccc1)c1noc(CCN(CC)CC)n1 (configuration not stated) |  | -0.0601%
22 | O=S(O)CNc1ccc(S(=O)(=O)c2ccc(NCS(=O)O)cc2)cc1 |  | 0.109%
23 | C=CCN1CCCC1CNC(=O)c1cc(S(N)(=O)=O)cc(OC)c1OC (configuration not stated) |  | -0.249%
24 | CCCCCCCCCCCCCCCCCC(=O)OCCO |  | -0.264%
25 | CCCCCCCCCCCCCCCCCCCCCC(=O)Nc1ccn([C@@H]2O[C@H](CO)[C@@H](O)[C@@H]2O)c(=O)n1 |  | 0.0548%
26 | CCCCOC(=O)C(=O)Nc1cccc(-c2nn[nH]n2)c1 |  | -0.18%
27 | CCOC(=O)[C@H](CCc1ccccc1)N[C@H]1CCCN2CCC[C@@H](C(=O)O)N2C1=O |  | 0.102%
28 | CC(C)CN(C[C@@H](O)[C@H](Cc1ccccc1)NC(=O)O[C@@H]1CCOC1)S(=O)(=O)c1ccc(N)cc1 |  | 0.576%

Row | Compound | Potency | fluorescence, % of Rose Bengal
29 | O.O=C([O-])CC([S-])C(=O)[O-].[Au+].[Na+].[Na+] (configuration not stated) |  | 0.0065%
30 | O=P(O)(O)C(Sc1ccc(Cl)cc1)P(=O)(O)O |  | -0.301%
31 | O=C(CCCN1CCC(C(=O)c2ccc(F)cc2)CC1)c1ccc(F)cc1 |  | -0.138%
32 | C[C@H]1C[C@H]2[C@@H]3CCC4=CC(=O)C=C[C@]4(C)[C@@]3(F)[C@@H](O)C[C@]2(C)[C@@]1(O)C(=O)CCl |  | 0.142%
33 | CC#CCC(C)[C@H](O)/C=C/[C@@H]1[C@H]2C/C(=C/CCCC(=O)O)C[C@H]2C[C@H]1O (some centres not stated) |  | -0.141%
34 | NCCC[C@H](N)C(=O)O |  | -0.0094%
35 | CN1[C@@H]2CCC[C@H]1CC(NC(=O)c1nn(C)c3ccccc13)C2 (some centres not stated) |  | -0.157%
36 | CS(=O)(=O)NC(=O)CCC/C=C\C[C@H]1C(=O)C[C@@H](O)[C@@H]1/C=C/[C@H](O)COc1ccccc1 |  | 0.1%
37 | OC[C@@H](O)C(O)[C@H](O)CO |  | -0.323%
38 | N[C@@H](C(=O)N[C@@H]1C(=O)N2C(C(=O)O)=C(CSc3cn[nH]n3)CS[C@H]12)c1ccc(O)cc1 |  | 0.038%
39 | CC1(C)S[C@@H]2[C@H](NC(=O)Cc3ccccc3)C(=O)N2[C@H]1C(=O)O |  | -0.0504%
40 | COC(=O)[C@H]1[C@H]2C[C@@H]3c4[nH]c5cc(OC)ccc5c4CCN3C[C@H]2C[C@@H](OC(=O)/C=C/c2cc(OC)c(OC)c(OC)c2)[C@@H]1OC |  | -0.0039% [at 18.6 µM]
41 | Cn1nnnc1SCC1=C(C(=O)O)N2C(=O)[C@@H](NC(=O)[C@H](OC=O)c3ccccc3)[C@H]2SC1 |  | 0.151%
42 | CC(C)(C)CC(=O)OCC(=O)[C@@]12OC(C)(C)O[C@@H]1C[C@H]1[C@@H]3CCC4=CC(=O)C=C[C@]4(C)[C@@]3(F)[C@@H](O)C[C@@]12C |  | 0.0035%
43 | COc1ccc2c(=O)c(C)c(-c3ccccc3)oc2c1CN(C)C |  | -0.105%
44 | CCOC(=O)COc1ccc2c(C)c(CCN(CC)CC)c(=O)oc2c1 |  | 0.219%
45 | O=C(O)[C@H](CC(=O)N1C[C@H]2CCCC[C@H]2C1)Cc1ccccc1 |  | 0.0734%
46 | C=C1/C(=C\C=C2/CCC[C@]3(C)[C@@H]([C@H](C)OCCC(C)(C)O)CC[C@@H]23)C[C@@H](O)C[C@@H]1O |  | 0.0478%
47 | N=C(N)c1ccc(OCCCOc2ccc(C(=N)N)cc2Br)c(Br)c1 |  | 0.156%
